# According to PubChem BioAssay AID652126 (The Scripps Research Institute Molecular Screening Center, 2013):
# Out of some 370,000 compounds screened, about 3,700 (1%) were called active. Shown is part of a subset that was picked to be rich in actives. Unmarked numbers belong to inactive results.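 How the source made its calls: active means activation above the mean over all tested compounds plus 3 SD (cut at about 0.9% in these data); inactive means the rest.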
# System: Nuclear hormone receptor DAF-12 (Strongyloides stercoralis)
# Test: S. stercoralis DAF-12 nuclear receptor activators, primary screen, cell-based, luminescence, HEK293, GRIP1 co-expression, lit1-tk-luc (AID 652126);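 further: 0% = DMSO-only wells and 100% = 3 µM delta7-dafachronic acid wells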
# Conditions: HEK293 ssDAF-12/GRIP1 lit1-tk-luc reporter, at 6.8 µM, hits give high values, % of 3 µM dafachronic acid response
row,Compound,activation
1,O=C(NC1CCC1)c1ccc(C#Cc2cccc(F)c2)c[n+]1[O-],-1.07%
2,CC(C)(C)OC(=O)NCCc1ccccc1/C=C/S(=O)(=O)NCc1ccc(F)cc1,-0.76%
3,Cc1ccc(-c2nc3c(C)cc(Br)cn3c2Cc2ccccc2)cc1,-0.47%
4,COC(=O)c1sccc1N/N=C(\C)c1ccc(F)c(Cl)c1,-1%
5,CC1=C(N2CCN(c3ncccn3)CC2)CCC1=O,-1.32%
6,Cc1nn(-c2ccccc2)c2c1C(c1cccc([N+](=O)[O-])c1)N(c1ccccc1)C(=O)N2 (centres undefined),-2.08%
7,C=C(C)C1CC23C(=O)C4(C(=O)c5ccccc5)C[C@@]5(C)CCC(CC2C1(C)C)(C4=O)C35OC (some centres undefined),-1.03%
8,Cc1ccc(C)c(-n2c(SCC(=O)O)nc3sc4c(c3c2=O)CCCC4)c1,-1.01%
9,O=C(NCc1cccs1)C1CCCN(S(=O)(=O)c2ccc([N+](=O)[O-])cc2)C1 (centres undefined),-1.79%
10,FC(F)(F)c1ccccc1Cc1c(-c2ccccc2)nc2c3ccccc3ccn12,-0.19%
11,COC(=O)[C@@]12CCCCC3=C1N(CCC3)C(=O)[C@H]2CC(=O)NCc1cccc2ccccc12,-0.9%
12,O=S(=O)(c1ccc2c(c1)OCCCO2)N1CCN(S(=O)(=O)c2c(F)cccc2F)CC1,-0.38%
13,CC1CCN(c2ccc(C(=O)O)cc2NS(=O)(=O)c2ccc(Br)s2)CC1,-1.7%
14,CCCCn1nc(C(=O)Nc2cccc(C(=O)NC3CC3)c2)c2ccccc2c1=O,-1.7%
15,O=C(C1CCN(C2CCN(Cc3ccc4cc(F)ccc4n3)CC2)CC1)N1CCCC1,0.06%
16,Oc1cccc2ccc(/C=C/c3ccc(Br)s3)nc12,1.49% (active)
17,O=C(c1cc(COc2ccc(F)cc2F)on1)N1CCOCC1,0.37%
18,Brc1ccccc1C1N=C(c2ccccc2)NO1 (centres undefined),1.18% (active)
19,CCCC[C@H](C(=O)N(CC)c1ccccc1)[C@@H](O)c1ccc2ccccc2c1,-1.15%
20,O=C(C1CCCN1S(=O)(=O)c1ccccc1)N1CCc2ccccc2C1 (centres undefined),-1.12%
21,CCOc1ccc(CCNC(=O)C2=C(C)C(=O)OC23CCC(C)CC3)cc1OCC (centres undefined),-0.29%
22,Cc1nc2ccc(S(=O)(=O)NCC(=O)O)cc2s1,-0.93%

row,Compound,activation
1,COC(=O)C[C@@H]1CC[C@@H]2[C@@H](COc3ccc(NC(=O)Nc4ccc(F)c(F)c4)cc3C(=O)N2C)O1,-1.37%
2,CC(C)C(=O)Nc1c(C(=O)c2ccc(F)cc2)oc2ccccc12,-0.79%
3,C=CCN(C(=O)[C@@H](CCCC)[C@@H](O)c1ccc(Cl)cc1)c1ccccc1,-1.08%
4,Cc1ccc(/C=C/C(=O)O)cc1S(=O)(=O)N1CCC(Cc2ccccc2)CC1,-1.4%
5,Fc1ccc2nc(Nc3nc4c(s3)CCCC4)sc2c1,1.92% (active)
6,O=C(O)C1C2C=CC(O2)C1C(=O)Nc1ccccn1 (centres undefined),-1.12%
7,CCOC(=O)c1c(NC(=S)Nc2ccccc2)sc2c1CCN(C)C2,-1.34%
8,COc1ccc(N2CCN(CCNS(=O)(=O)c3ccc(C(C)(C)C)cc3)CC2)cc1,-0.72%
9,CCCn1nc(C(=O)Nc2ccc3nc(C)sc3c2)c2ccccc2c1=O,8.45% (active)
10,N#Cc1c(NC(=O)c2ccc(N3CCOCC3)c([N+](=O)[O-])c2)sc2c1CCCC2,-1.7%
11,O=C(Cn1nc(C(F)(F)F)c2c1CCC2)NCc1ccc(F)cc1,-0.8%
12,CCOC(=O)C(=O)N(Cc1ccccc1)c1ccccc1C(=O)Nc1cc(OC)ccc1OC,-1.83%
13,CC(=O)OC12CCCN(C1)/C(=C/c1ccncc1)C2 (centres undefined),-1.9%
14,O=C(Nc1nnc(-c2ccccc2)o1)c1cccc(S(=O)(=O)N2CCOCC2)c1,-0.75%
15,CCOC(=O)[C@]12CCCC3=C1N(CCC3)C(=O)[C@@H](CC(=O)NCC13CC4CC(CC(C4)C1)C3)C2,-0.93%
16,COC(=O)[C@]12C[C@H](CC(=O)NCc3ccccc3)C(=O)N(CCC3=CCCCC3)C1=C[C@H](C(C)C)O[C@@H]2C1CC1,-1.77%
17,O=C1C(=O)N(Cc2ccc(-c3ccsc3)cc2)c2ccc(OC(F)(F)F)cc21,-0.76%
18,CCc1ccc2oc(-c3ccc(N)cc3)nc2c1,1.77% (active)
19,CS(=O)(=O)c1ccccc1C(=O)Nc1ccc2sccc2c1,-1.02%
20,Nc1ccc(C(=O)Nc2ccccc2N)cc1,1.55% (active)
21,Cc1ccc(CN2CCCCC(NC(=O)C3CCCCC3)C2=O)cc1 (centres undefined),-0.73%
22,COc1ccccc1-c1nnc(NC(=O)c2cccc(N3C(=O)CCC3=O)c2)o1,1.57% (active)

row,Compound,activation
1,COc1ccc(S(=O)(=O)/N=C2\C=C(NS(=O)(=O)c3ccccc3)C(=O)c3ccccc32)cc1,1.6% (active)
2,COC(=O)C1CN(CCc2ccccc2)CCS(=O)(=O)N1Cc1ccc(F)cc1 (centres undefined),-0.95%
3,Cc1cccc(N2CCN(C(=O)C3CCN(S(=O)(=O)c4cnc[nH]4)CC3)CC2)c1C,-0.57%
4,CN1C[C@]2(C=C3CCCCC3n3c(=O)n(-c4ccccc4)c(=O)n32)N=C1NC(=O)c1ccccc1 (some centres undefined),0.04%
5,COc1ccc(-c2cc(-c3nnc(SCC(=O)Nc4cccc5ccccc45)n3N)[nH]n2)cc1,-1.73%
6,O=C(Nc1ccc(F)cc1)c1cc2c(s1)CCCC2,0.25%
7,CC/C(O)=C1\C(=O)CC(C)(C)CC1=NCCc1nc2ccccc2[nH]1,-1.35%
8,COc1ccc2nc(-c3ccccn3)ccc2c1,0.98% (active)
9,O=C(NCCCc1ccccc1)c1cc(COc2c(F)cccc2F)on1,-0.16%
10,CCOC(=O)c1nnn(CC(=O)Nc2cccc(F)c2)c1C(=O)OCC,-1.33%
11,c1cnc(N2CCN(c3ccc4ccccc4n3)CC2)nc1,1.77% (active)
12,COc1ccc(CNC(=O)COc2ccccc2C(=O)c2cnn(-c3ccccc3)c2)cc1OC,-0.31%
13,CCCS(=O)(=O)Nc1c(C(=O)O)[nH]c2ccccc12,0.51%
14,COC(=O)C1CCN(C(=O)COC(=O)c2cc(S(=O)(=O)N3CCOCC3)ccc2C)CC1,-1.23%
15,O=S(=O)(NC1CCCCC1)c1ccc(F)c2ccccc12,-1.61%
16,Clc1ccc(-n2c(SC/C=C/c3ccccc3)nnc2-c2ccco2)cc1,-1.68%
17,N#Cc1c(C(F)(F)F)cc(-c2ccc(Cl)cc2)nc1SCC(=O)O,1.77% (active)
18,Cc1ccc(C(=O)N(Cc2ccccn2)CC2CCCO2)cc1 (centres undefined),-0.96%
19,O=S(=O)(c1ccc(OCC(O)CN2CCN(c3ccccc3Cl)CC2)cc1)N1CCOCC1 (centres undefined),-1.31%
20,COc1ccc(-n2c(COc3ccccc3)nnc2SCC(=O)Nc2ccc3c(c2)OCO3)cc1,-1.47%
